The panel holds about 83,000 compounds, 20% with a hit somewhere; the sample as a whole holds those more often.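 Results are percent growth after 48 hours of single-concentration exposure. 100 means growth as in untreated cells, lower positive values show inhibition; negative values down to -100 show cell death.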 Unmarked numbers belong to inactive results. Active and inactive are the calls of the source. Rule for the calls: active = growth percent below 10; inactive = the rest.

What all share (assay): NCI-60 one-dose screen, 48 h (100 = growth as untreated, 0 = no growth, -100 = all killed)
Conditions in all cases: 10 µM unless noted

Experiment [1] concerns HCT-15 colon.
Experiment [2] has as its system HT29 colon.
For experiment [3], the system named is SNB-75 CNS.
The test system of experiment [4] is SNB-19 CNS.
The subject of experiment [5] is U251 CNS.
Experiment [6] has as its system PC-3 prostate.
In experiment [7] the test system is SK-MEL-5 melanoma.
Experiment [8] concerns UACC-62 melanoma.
Experiment [9] concerns LOX IMVI melanoma.
Experiment [10] concerns SK-MEL-28 melanoma.
The test system of experiment [11] is EKVX NSCLC.
Experiment [12] concerns SN12C renal.
The test system of experiment [13] is UO-31 renal.
Experiment [14] relates to TK-10 renal.
Experiment [15] deals with ACHN renal.
Experiment [16] deals with CAKI-1 renal.
The subject of experiment [17] is A498 renal.
The subject of experiment [18] is CCRF-CEM leukemia.
Experiment [19] concerns MOLT-4 leukemia.

In the case of `CCc1cc2c(cc1N1CCC(N3CCOCC3)CC1)C(C)(C)c1[nH]c3cc(C#N)ccc3c1C2=O`, the growth in experiment [1] is 7.91% (active); in [2], -58% (active); in experiment [3], -90.3% (active); in experiment [4], 20.2%; in [5] it was -19.5% (active); in experiment [6] it was 4.07% (active). For the same compound, the growth in [7] is 10.2%; in [8], -16.4% (active); in experiment [9], -16.2% (active); in [10] it was -27.2% (active); in experiment [11] it was 15.9%; in [12] it was -14.9% (active). The growth in experiment [13] was -67.2% (active); in [14], -12.1% (active); in [15], -27.3% (active); in experiment [16] it was -46.7% (active); in experiment [17] it was -37.1% (active); in experiment [18], 22.4%. Further, the growth in experiment [19] is 25.4%.
As for `COc1cc(Nc2ncc(F)c(Nc3ccc4c(n3)NC(=O)C(C)(C)O4)n2)cc(OC)c1OC`, the growth is 53.3% in [1]; 12.3% in [2]; -7.82% (active) in experiment [3]; 64.6% in [4]; 48.5% in experiment [5]; 51.9% in [6]. Further, the growth in experiment [7] was 71.8%; in experiment [8], 58%; in experiment [9] it was 9.51% (active); in experiment [10], 67.1%; in experiment [11] it was 52.4%; in experiment [12], 36.6%. Moreover, the growth in experiment [13] is 2.95% (active); in experiment [14], 27.2%; in experiment [15] it was 5.32% (active); in experiment [16] it was 9.51% (active); in experiment [17] it was -43.9% (active); in experiment [18], 61%. In experiment [19], the growth was 52.4%.
As to `O=C(Cc1ccc(/C=C/C(=O)c2ncc[nH]2)cc1)Nc1ccc(S(F)(F)(F)(F)F)cc1`, the growth in experiment [1] is 34.2%; in [2], -25.7% (active); in [3], 72.8%; in experiment [4] it was 75.9%; in [5], 37%; in experiment [6], 58.9%. Besides, the growth in [7] was 98.4%; in experiment [8], 86.7%; in experiment [9], -59% (active); in experiment [10], 100%; in [11], 96.9%; in experiment [12] it was 80.3%. For the same compound, the growth was 60.7% in [13]; 107% in experiment [14]; 95.8% in [15]; 81.7% in experiment [16]; 88.3% in experiment [17]; 41.9% in experiment [18]. Moreover, the growth in experiment [19] is 53.4%.
For `CS(=O)(=O)CCNCc1ccc(-c2ccc3ncnc(Nc4ccc(OCc5cccc(F)c5)c(Cl)c4)c3c2)o1`, the growth was -3.39% (active) in [1]; -59.1% (active) in experiment [2]; -97.2% (active) in experiment [3]; 3.57% (active) in [4]; -84.8% (active) in [5]; -20.6% (active) in experiment [6]. For the same compound, the growth is -98.9% (active) in [7]; -52.4% (active) in experiment [8]; -72.5% (active) in [9]; -95.7% (active) in experiment [10]; 29.9% in experiment [11]; -17.9% (active) in experiment [12]. Besides, the growth in experiment [13] was 19.6%; in experiment [14] it was 7.31% (active); in experiment [15] it was 30.2%; in experiment [16] it was 40.1%; in experiment [17], 7.48% (active); in [18], 5.76% (active). Moreover, the growth in [19] is 4.21% (active).
As for `CCn1c(-c2nonc2N)nc2c(C#CC(C)(C)O)ncc(OC[C@H]3CCCNC3)c21`, the growth in experiment [1] is 82.4%; in experiment [2], 56.2%; in experiment [3], 2.75% (active); in experiment [4] it was 67.8%; in experiment [5], 41.8%; in experiment [6], 56.1%. The growth in experiment [7] was 91.7%; in [8], 79.8%; in experiment [9] it was 44.1%; in experiment [10] it was 45.8%; in experiment [11], 91.9%; in [12], 55.7%. Further, the growth in experiment [13] is 50.7%; in experiment [14], 46.2%; in [15], 78.4%; in [16], 54.5%; in [17] it was 42.3%; in experiment [18] it was 28.7%. Besides, the growth in experiment [19] is 18.5%.
Take `C[C@H]1Oc2cc(cnc2N)-c2c(nn(C)c2C#N)CN(C)C(=O)c2ccc(F)cc21`: the growth was 96.7% in [1]; 33% in experiment [2]; 83.8% in experiment [3]; 110% in experiment [4]; 96.6% in [5]; 81.7% in [6]. In addition, the growth in experiment [7] was 99.3%; in experiment [8], 70.9%; in [9] it was 74.2%; in experiment [10] it was 87.4%; in experiment [11], 82.5%; in experiment [12] it was 94.6%. The growth in [13] is 84.3%; in experiment [14], 74%; in [15], 86%; in [16], 73%; in [17], 109%; in [18], 93.8%. Also, in experiment [19], the growth was 70.5%.
With `CCN(CC)c1cc2oc3cc(N)cc(=N)c-3nc2cc1C`, the growth in [1] is 37.8%; in experiment [2], 86.7%; in [3], 11.6%; in experiment [4] it was 69.7%; in [5] it was 19.4%; in [6], 39.2%. For the same compound, the growth in [7] is -2.64% (active); in [8] it was 30.8%; in experiment [9], -0.53% (active); in experiment [10] it was 34.3%; in experiment [11] it was 50.5%; in experiment [12] it was 31.1%. For the same compound, the growth in experiment [13] was 67.9%; in experiment [14], 13.2%; in [15] it was 17.6%; in experiment [16] it was 42.5%; in experiment [17], 82%; in experiment [18], 15.3%. Also, the growth in [19] is 29.1%.
Turning to `Cc1cc(C(O)CN(C)C)cc2c1ccc1cc(C(C)C)ccc12` (configuration not stated), the growth in experiment [1] is -38.7% (active); in [2] it was -65.1% (active); in [3] it was -63.5% (active); in experiment [4], 59%; in experiment [5] it was -48.8% (active); in experiment [6], 48.6%. Further, the growth in [7] was -93.1% (active); in experiment [8] it was -81.2% (active); in experiment [9], -100% (active); in experiment [10] it was -100% (active); in experiment [11] it was 84.5%; in [12], 62.6%. Also, the growth in experiment [13] was 26.4%; in [14], -62.1% (active); in [15], -28.6% (active); in [16] it was 8.02% (active); in experiment [17] it was 76.8%; in experiment [18], 3.14% (active). In addition, in experiment [19], the growth was -29.5% (active).

The values above are taken from PubChem BioAssay (NCI).
